Laboratory results as given in the supplement of paper PMC12669032.

Tests used:
Test in all cases: growth AUC relative to DMSO control (median of replicates) (fraction); higher = more growth (less inhibition), active = hit call of the paper
Conditions in all cases: 20 µM; 24 h;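 active = AUC reduced over 20% with Padj below 0.05 in at least 2 of 3 replicates; inactive = otherwise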
Coprococcus comes = system: Coprococcus comes
Outline: (§1)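 In round-bottom 96-well plates sealed with pierced gas-permeable seals, gut bacterial monocultures in mGAM were grown anaerobically at 37 °C from OD600 0.05 with 20 µM compound (1% DMSO). OD600 readings were taken hourly for 24 h, and the minimum OD was set to 0. Area under the growth curve was then normalised to the plate median of solvent-only wells, or to row and column medians on the industrial chemical plate. The value given is the median of three biological replicates grown on separate days.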

Escherichia coli ED1a = system: Escherichia coli ED1a
Outline: as §1

Escherichia coli IAI1 = system: Escherichia coli IAI1
Outline: as §1

Eubacterium rectale = system: Eubacterium rectale
Outline: as §1

[1] = system: Fusobacterium nucleatum subsp. animalis
Outline: as §1

Lactobacillus gasseri = system: Lactobacillus gasseri
Outline: as §1

Lactobacillus paracasei = system: Lactobacillus paracasei
Outline: as §1

Odoribacter splanchnicus = system: Odoribacter splanchnicus
Outline: as §1

[2] = system: Parabacteroides distasonis
Outline: as §1

Parabacteroides merdae = system: Parabacteroides merdae
Outline: as §1

Measured: growth AUC

CCOP(=S)(OCC)SCCSCC
inactive: Coprococcus comes 1.03 | Escherichia coli ED1a 1.01 | Escherichia coli IAI1 1 | Eubacterium rectale 0.971 | [1] 1.09 | Lactobacillus gasseri 1.02 | Lactobacillus paracasei 1.1 | Odoribacter splanchnicus 1.02 | [2] 0.991 | Parabacteroides merdae 1.01

CCOC(=O)CCN(SN(C)C(=O)Oc1cccc2c1OC(C)(C)C2)C(C)C
inactive: Coprococcus comes 1.01 | Escherichia coli ED1a 0.994 | Escherichia coli IAI1 1.01 | Eubacterium rectale 1.1 | [1] 0.907 | Lactobacillus gasseri 0.911 | Lactobacillus paracasei 1.01 | Odoribacter splanchnicus 1.02 | [2] 1.05 | Parabacteroides merdae 0.979

CC(C)(C)c1ccc(CSc2cnn(C(C)(C)C)c(=O)c2Cl)cc1
inactive: Coprococcus comes 0.976 | Escherichia coli ED1a 1 | Escherichia coli IAI1 0.986 | Eubacterium rectale 0.966 | [1] 1.05 | Lactobacillus gasseri 0.945 | Lactobacillus paracasei 1.16 | Odoribacter splanchnicus 1.07 | [2] 0.988 | Parabacteroides merdae 0.962

CC(C)(C)C(O)C(Cc1ccc(Cl)cc1Cl)n1cncn1 (mixture of isomers)
inactive: Coprococcus comes 0.982 | Escherichia coli ED1a 0.981 | Escherichia coli IAI1 0.979 | Eubacterium rectale 0.845 | [1] 0.963 | Lactobacillus gasseri 0.947 | Lactobacillus paracasei 1.01 | Odoribacter splanchnicus 0.989 | [2] 0.871 | Parabacteroides merdae 0.889

CNC(=O)O/N=C(\C)SC
inactive: Coprococcus comes 0.981 | Escherichia coli ED1a 0.979 | Escherichia coli IAI1 1.01 | Eubacterium rectale 1.01 | [1] 0.985 | Lactobacillus gasseri 1.02 | Lactobacillus paracasei 0.967 | Odoribacter splanchnicus 0.992 | [2] 0.986 | Parabacteroides merdae 1

COP(=S)(OC)Oc1cc(Cl)c(I)cc1Cl
active: [2] 0.707
inactive: Coprococcus comes 1.01 | Escherichia coli ED1a 1.02 | Escherichia coli IAI1 0.985 | Eubacterium rectale 1.01 | [1] 1.08 | Lactobacillus gasseri 0.872 | Lactobacillus paracasei 1 | Odoribacter splanchnicus 0.962 | Parabacteroides merdae 0.964

c1ccc(-c2ccccc2)cc1
inactive: Coprococcus comes 0.991 | Escherichia coli ED1a 1.03 | Escherichia coli IAI1 1.01 | Eubacterium rectale 1.09 | [1] 1.1 | Lactobacillus gasseri 0.94 | Lactobacillus paracasei 0.749 | Odoribacter splanchnicus 0.945 | [2] 1.04 | Parabacteroides merdae 0.998

COCC(=O)N(c1c(C)cccc1C)N1CCOC1=O
inactive: Coprococcus comes 0.939 | Escherichia coli ED1a 0.975 | Escherichia coli IAI1 1.02 | Eubacterium rectale 0.964 | [1] 0.882 | Lactobacillus gasseri 0.914 | Lactobacillus paracasei 0.953 | Odoribacter splanchnicus 0.984 | [2] 1.03 | Parabacteroides merdae 1.01

CCc1cnc(C2=NC(C)(C(C)C)C(=O)N2)c(C(=O)O)c1 (stereo not given)
inactive: Coprococcus comes 0.975 | Escherichia coli ED1a 0.995 | Escherichia coli IAI1 1 | Eubacterium rectale 0.962 | [1] 0.981 | Lactobacillus gasseri 1.04 | Lactobacillus paracasei 0.924 | Odoribacter splanchnicus 0.961 | [2] 0.989 | Parabacteroides merdae 1.01

COC(=O)C(C)(Cl)Cl
inactive: Coprococcus comes 0.987 | Escherichia coli ED1a 0.977 | Escherichia coli IAI1 1.02 | Eubacterium rectale 0.934 | [1] 1.03 | Lactobacillus gasseri 1.18 | Lactobacillus paracasei 1.03 | Odoribacter splanchnicus 0.956 | [2] 1.05 | Parabacteroides merdae 1.04

COC(=O)C(C)N(C(=O)c1ccco1)c1c(C)cccc1C (stereo not given)
inactive: Coprococcus comes 0.96 | Escherichia coli ED1a 0.971 | Escherichia coli IAI1 0.981 | Eubacterium rectale 1.06 | [1] 1.04 | Lactobacillus gasseri 0.86 | Lactobacillus paracasei 1.06 | Odoribacter splanchnicus 0.938 | [2] 1 | Parabacteroides merdae 0.918

CCCOCCN(C(=O)CCl)c1c(CC)cccc1CC
inactive: Coprococcus comes 0.988 | Escherichia coli ED1a 0.963 | Escherichia coli IAI1 0.985 | Eubacterium rectale 1.02 | [1] 0.945 | Lactobacillus gasseri 0.927 | Lactobacillus paracasei 1.12 | Odoribacter splanchnicus 1.02 | [2] 0.848 | Parabacteroides merdae 0.942

CCOC(=O)c1cn2nc(OP(=S)(OCC)OCC)cc2nc1C
active: Odoribacter splanchnicus 0.692 | [2] 0.662
inactive: Coprococcus comes 0.952 | Escherichia coli ED1a 0.981 | Escherichia coli IAI1 0.97 | Eubacterium rectale 1.13 | [1] 0.938 | Lactobacillus gasseri 0.908 | Lactobacillus paracasei 0.911 | Parabacteroides merdae 0.909

N#Cc1nn(-c2c(Cl)cc(C(F)(F)F)cc2Cl)c(N)c1C(F)(F)F
active: [2] 0.791
inactive: Coprococcus comes 0.885 | Escherichia coli ED1a 0.986 | Escherichia coli IAI1 0.978 | Eubacterium rectale 1.01 | [1] 0.842 | Lactobacillus gasseri 0.801 | Lactobacillus paracasei 0.927 | Odoribacter splanchnicus 0.696 | Parabacteroides merdae 0.834

CCNc1nc(Cl)nc(NC(C)C)n1
inactive: Coprococcus comes 1.01 | Escherichia coli ED1a 1.02 | Escherichia coli IAI1 0.992 | Eubacterium rectale 1.06 | [1] 1.03 | Lactobacillus gasseri 0.976 | Lactobacillus paracasei 1.08 | Odoribacter splanchnicus 1.07 | [2] 1.05 | Parabacteroides merdae 0.999

COC(=O)COc1cc(Cl)c(Cl)cc1Cl
inactive: Coprococcus comes 0.967 | Escherichia coli ED1a 0.976 | Escherichia coli IAI1 1.02 | Eubacterium rectale 0.914 | [1] 0.981 | Lactobacillus gasseri 1.18 | Lactobacillus paracasei 1.11 | Odoribacter splanchnicus 0.974 | [2] 0.983 | Parabacteroides merdae 0.99

O=C1C(Cl)=C(Cl)C(=O)c2ccccc21
inactive: Coprococcus comes 1.05 | Escherichia coli ED1a 1.02 | Escherichia coli IAI1 0.973 | Eubacterium rectale 1.34 | [1] 1.02 | Lactobacillus gasseri 0.929 | Lactobacillus paracasei 0.941 | Odoribacter splanchnicus 0.797 | [2] 0.938 | Parabacteroides merdae 0.967

CC(=O)O.NC(N)=NCCCCCCCCNCCCCCCCCN=C(N)N
inactive: Escherichia coli ED1a 1 | Escherichia coli IAI1 0.928 | [1] 0.871 | Lactobacillus gasseri 0.874 | Lactobacillus paracasei 0.961
active: Coprococcus comes 0.64 | Eubacterium rectale 0.0294 | Odoribacter splanchnicus 0.0478 | [2] 0.132 | Parabacteroides merdae 0.0209

COCCN(C(=O)CCl)c1c(C)cccc1C
inactive: Coprococcus comes 0.983 | Escherichia coli ED1a 1 | Escherichia coli IAI1 0.973 | Eubacterium rectale 0.854 | [1] 0.939 | Lactobacillus gasseri 1.02 | Lactobacillus paracasei 0.831 | Odoribacter splanchnicus 0.965 | [2] 0.968 | Parabacteroides merdae 0.985

CC(Cc1ccc(C(C)(C)C)cc1)CN1CCCCC1 (stereo not given)
inactive: Coprococcus comes 0.931 | Escherichia coli ED1a 0.998 | Escherichia coli IAI1 0.932 | Eubacterium rectale 1.03 | [1] 1.02 | Lactobacillus gasseri 0.988 | Lactobacillus paracasei 1.03 | Odoribacter splanchnicus 1.05 | [2] 0.946 | Parabacteroides merdae 0.997

CNC(=O)Oc1cccc2c1OC(C)(C)C2O (stereo not given)
inactive: Coprococcus comes 1.05 | Escherichia coli ED1a 1.01 | Escherichia coli IAI1 1.01 | Eubacterium rectale 1.05 | [1] 1.15 | Lactobacillus gasseri 0.862 | Lactobacillus paracasei 1.11 | Odoribacter splanchnicus 1.02 | [2] 0.88 | Parabacteroides merdae 1.09

CCOC(=O)c1ccccc1S(=O)(=O)NC(=O)Nc1nc(Cl)cc(OC)n1
inactive: Coprococcus comes 0.988 | Escherichia coli ED1a 1.03 | Escherichia coli IAI1 1.02 | Eubacterium rectale 1.05 | [1] 1.07 | Lactobacillus gasseri 0.969 | Lactobacillus paracasei 1.05 | Odoribacter splanchnicus 1.1 | [2] 1.07 | Parabacteroides merdae 1.04

C1=Cc2cccc3cccc1c23
inactive: Coprococcus comes 1.01 | Escherichia coli ED1a 1.02 | Escherichia coli IAI1 1.01 | Eubacterium rectale 0.988 | [1] 1.02 | Lactobacillus gasseri 0.975 | Lactobacillus paracasei 1.04 | Odoribacter splanchnicus 0.99 | [2] 0.889 | Parabacteroides merdae 1.02

CC(C)OP(=O)(OC(C)C)SCc1ccccc1
inactive: Coprococcus comes 1.03 | Escherichia coli ED1a 1.01 | Escherichia coli IAI1 0.984 | Eubacterium rectale 1.09 | [1] 1.01 | Lactobacillus gasseri 0.959 | Lactobacillus paracasei 1.01 | Odoribacter splanchnicus 1.05 | [2] 0.866 | Parabacteroides merdae 0.988

O=[N+]([O-])c1ccc(Oc2ccc(Cl)cc2Cl)cc1
inactive: Coprococcus comes 0.988 | Escherichia coli ED1a 0.99 | Escherichia coli IAI1 0.983 | Eubacterium rectale 1.07 | [1] 1 | Lactobacillus gasseri 0.789 | Lactobacillus paracasei 0.976 | Odoribacter splanchnicus 0.946 | Parabacteroides merdae 0.967
active: [2] 0.655

CCOc1nc(NC)nc(NC(=O)NS(=O)(=O)c2ccccc2C(=O)OC)n1
inactive: Coprococcus comes 0.996 | Escherichia coli ED1a 1.02 | Escherichia coli IAI1 1.02 | Eubacterium rectale 0.974 | [1] 1.04 | Lactobacillus gasseri 1.23 | Lactobacillus paracasei 1.04 | Odoribacter splanchnicus 1.04 | [2] 1.05 | Parabacteroides merdae 1.03

CCS(=O)(=O)Oc1ccc2c(c1)C(C)(C)CO2
inactive: Coprococcus comes 1.08 | Escherichia coli ED1a 1.02 | Escherichia coli IAI1 1.02 | Eubacterium rectale 0.83 | [1] 0.966 | Lactobacillus gasseri 1.06 | Lactobacillus paracasei 1 | Odoribacter splanchnicus 1.07 | [2] 1.03 | Parabacteroides merdae 0.963
